Assay outcomes deposited in PubChem by National Center for Advancing Translational Sciences (NCATS).
Cruzain Triton = qHTS Assay for Promiscuous and Specific Inhibitors of Cruzain (with detergent); Cruzipain (Trypanosoma cruzi), P25779; purified cruzain, Z-FR-AMC fluorescence, 0.01% Triton; Potency, µM, for inactives: max response, negative = inhibition, hits mostly inhibitors; hit rate 0.43% among 200,000; AID 1478, 2009;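 further: plate controls were neutral wells for no effect and buffer without enzyme for full effect; nearly all actives have a fitted effect of over 40% in size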
Target sequence (P25779 123-467 limits assumed): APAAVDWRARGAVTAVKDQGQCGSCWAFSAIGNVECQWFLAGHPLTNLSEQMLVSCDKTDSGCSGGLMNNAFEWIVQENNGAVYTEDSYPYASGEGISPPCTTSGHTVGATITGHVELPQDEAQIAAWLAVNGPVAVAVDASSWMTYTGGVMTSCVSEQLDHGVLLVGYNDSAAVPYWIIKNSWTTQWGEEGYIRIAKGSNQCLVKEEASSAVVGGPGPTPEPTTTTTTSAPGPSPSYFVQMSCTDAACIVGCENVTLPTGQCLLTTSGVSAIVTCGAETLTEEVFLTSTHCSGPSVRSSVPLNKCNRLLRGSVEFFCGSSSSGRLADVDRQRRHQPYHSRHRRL
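Compounds were screened in titration against cruzain (1.5 nM) with 0.01% Triton X-100 to counter colloidal aggregation. Activity was the AMC fluorescence increase over 60 s after adding 2 uM Z-FR-AMC at pH 5.5.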
Cruzain noTriton = qHTS Assay for Promiscuous and Specific Inhibitors of Cruzain (without detergent); purified cruzain, Z-FR-AMC fluorescence, no detergent; Potency, µM, for inactives: max response, negative = inhibition, most hits filed as inhibitors; AID 1476, 2009; Cruzipain (Trypanosoma cruzi), P25779; hit rate 2.3% among 200,000;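 further: plate controls were enzyme without inhibitor for no effect and buffer without enzyme for full effect; nearly all actives have a fitted effect of over 40% in size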
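Detergent-free condition (0.00005% Triton X-100) in acetate buffer pH 5.5 with DTT. 1.5 nM enzyme and compound were pre-mixed 15 min, then 2 uM Z-FR-AMC substrate added; reaction progress from fluorescence change between first and third reads (60 s).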
Numbers without * were called inactive; ? = inconclusive. Only some compounds are listed: those with a hit (about 2.5% of all), similar ones and a draw of the others. The call rests on the fitted dose curve; in most records, active means well fitted curve in the direction sought with a large enough effect; inconclusive means small, poorly fitted or top-dose-only effect, or another doubt; inactive means no such curve, though single readings can be large; an effect the other way counts as inactive or inconclusive. Potency means the concentration at half of the fitted maximal effect.

SMILES	Cruzain Triton	Cruzain noTriton
O=C(COc1ccc(/C=N/NC(=O)c2ccccc2)cc1)Nc1ccc([N+](=O)[O-])cc1	2%	13µM*
COc1ccc(-n2c(SCC(=O)Nc3ccc([N+](=O)[O-])cc3OC)nc3ccccc32)cc1	-1%	7.9µM*
Cc1ccc(C(C)(C)C)c(OCC(=O)NCCc2nc3ccccc3[nH]2)c1	-2%	7%
COc1ccc(-c2nc3cnc(Nc4ccccc4)nc3n(Cc3cccs3)c2=O)cc1	0%	-1%
Cc1ccc(-c2nnn(CC(=O)N(c3ccccc3)C(C(=O)NC(C)(C)C)c3cccs3)n2)o1 (centres undefined)	0%	6.3µM*
COc1ccc(Cl)cc1NC(=O)c1nc(S(C)(=O)=O)ncc1N(Cc1ccc(C)cc1)Cc1ccco1	0%	?
COc1ccc(CNC(=O)c2ccc(Cn3c(=O)c4cccn4c4cccnc43)cc2)cc1OC	2%	-6%
O=C(Nc1ccc(NC(=O)c2cccs2)cc1)c1ccc(Cl)cc1	0%	-5%
COc1ccc(Br)cc1CNC(=O)c1cnc2sc(N3CCCCCC3)nn2c1=O	-5%	7%
COc1cc(OC)cc(C(=O)NCC(=O)OCC(=O)c2cc(OC)ccc2OC)c1	-17%	0%
CCC(=O)C1=C(c2ccc(Cl)cc2)N(C(=O)CC)n2c(C)nnc2S1	-3%	15%
COC(=O)C1=C(C)N=c2s/c(=C/c3ccoc3)c(=O)n2C1c1ccccc1 (centres undefined)	-9%	-7%
NS(=O)(=O)c1ccc(CCNc2nc3c(-c4cccc(F)c4)nnn3c3ccccc23)cc1	2%	20µM*
CCCCC(C)(O)C/C=C/[C@H]1[C@H](O)CC(=O)[C@@H]1CCCCCCC(=O)O (some centres undefined)	1%	-5%
COc1ccccc1C(=O)Nc1ccc2oc(-c3cccc4c(Br)cccc34)nc2c1	-4%	1.3µM*
COc1cc(Cl)c(NC(=O)CN2C(=O)c3cccnc3Sc3ccccc32)c(OC)c1	-3%	-2%
Cc1c(-c2nsc(NC(=O)c3ccccc3)n2)nnn1-c1ccc(C(F)(F)F)c(Cl)c1	-1%	20µM*
Cc1nn(-c2ccccc2)c(/N=C/c2ccc(O)cc2)c1-c1ccccc1	-7%	5%
COc1ccccc1NC(=O)c1oc2ccccc2c1NC(=O)Cc1ccccc1	-1%	3%
CCn1cc(C(=O)N(C)c2ccc(C(C)C)cc2)c2cc(OC)c(OC)cc2c1=O	-2%	?
COCCN1CN(S(=O)(=O)c2ccccc2)c2nc3ccccc3nc21	-13%	-3%
Cc1cc(C)cc(NC(=O)N2CCC3(CC2)Oc2ccccc2C(=O)N3Cc2ccccc2F)c1	-3%	2%
Cn1c(=O)n(Cc2ccccc2Cl)c(=O)c2c1nc1n2CCN1c1ccccc1	-2%	2%
CS(=O)(=O)Nc1ccc(Cc2noc(-c3ccc4[nH]cc(CCN)c4c3)n2)cc1	-2%	32µM*
CC(C)Oc1ccc(C(=O)Nc2ccc(N3CCCC3)cc2)cc1	-28%	4µM*
SMILES	Cruzain Triton	Cruzain noTriton
Cc1cc(OCc2ccc([N+](=O)[O-])cc2)c2c3c(c(=O)oc2c1)CCCC3	-1%	13µM*
CC1CN(c2oc(Cc3cccc4ccccc34)nc2C#N)CC(C)O1 (centres undefined)	-5%	?
Cc1cc(-c2csc(NC(=O)c3ccccc3C(F)(F)F)n2)c(C)n1Cc1ccccc1	0%	16µM*
Cn1cc(/C=C2/SC(=O)N(CC(=O)Nc3ccc4c(c3)OCO4)C2=O)c2ccccc21	-1%	25µM*
Cc1cccc(-n2ncc(C(=O)NCc3ccco3)c2C2CCN(C(=O)OC(C)(C)C)CC2)c1	-8%	18%
CCOC(=O)c1c(C)[nH]c(C)c1S(=O)(=O)NCC(=O)NCc1ccccc1C	0%	8%
O=C(CCN1C(=O)/C(=C\c2cccs2)SC1=S)Nc1nccs1	-6%	-2%
CCN1CCN(C(=O)Cn2ncc3c4ccccc4n(Cc4ccccc4F)c3c2=O)CC1	-4%	1%
COc1ccc(-n2c(=O)c3c(c4cc(OC)ccc4n3C)n(C)c2=O)cc1	0%	5%
CCC(=O)Nc1cc2nn(-c3ccc(OC)cc3)nc2cc1C	8%	?
O=C(NCc1ccccc1Cl)c1cc2c(s1)-c1ccc(Cl)cc1SC2	-6%	10µM*
COc1cccc(NS(=O)(=O)c2ccc3[nH]cc(C(=O)NCCc4ccccc4)c(=O)c3c2)c1	-2%	13µM*
C=CCOc1c(Br)cc(/C=N/NC(N)=O)cc1OC	-3%	7%
CCc1ccccc1NC(=O)c1cc(S(=O)(=O)N(CC)c2ccccc2)ccc1F	0%	-5%
O=C(Nc1nnc(S(=O)(=O)N2CCCc3ccccc32)s1)c1cccc(Cl)c1	-2%	10%
CCc1nnc(SCc2cc(C)ccc2C)c2cc3sc(C)cc3n12	-4%	12%
N#C/C(C(=O)Oc1ccccc1)=C1/Nc2ccccc2-c2ccccc21	2%	13µM*
COc1cc(C(=O)Nc2ccccc2OCc2cc(=O)n3cc(C)sc3n2)cc(OC)c1OC	1%	-11%
Cc1cc(C(=O)CSc2nc(N)cc(=O)[nH]2)c(C)n1CCc1ccc(F)cc1	1%	25µM*
Oc1ccc2ccccc2c1/C=N/n1cnnc1	-11%	-18%
NC(=S)N=Nc1c(O)[nH]c2ccc(F)cc12	14µM*	5µM*
C[C@@H]1C[C@](C)(C(=O)c2ccco2)C=C1c1ccco1	1%	-3%
CC1=C(C(=O)Nc2ccc(C)cc2C)C(c2cccs2)n2nc(SCc3ccc(Cl)cc3)nc2N1 (centres undefined)	0%	3%
COc1ccccc1/C=C(/CC(=O)NCc1ccc(F)cc1)c1nc2ccccc2s1	-7%	16µM*
CCc1cc2c(=O)c(-c3cnn(-c4ccccc4)c3)c(C)oc2cc1OCC(=O)Nc1cccc(C)c1	-2%	?
SMILES	Cruzain Triton	Cruzain noTriton
O=C1/C(=C/c2cccs2)SC(=S)N1c1ccccc1	-1%	?
COc1ccc(S(=O)(=O)NCC(c2ccco2)N2CCN(c3ccccc3F)CC2)cc1OC (centres undefined)	-3%	4%
Cc1cccc(OCc2nnc(SCC(=O)N3c4ccccc4Sc4ccc(Cl)cc43)o2)c1	-2%	13µM*
CC(C)CCNC(=O)C1CCN(c2nc3ccc(Cl)cc3[nH]2)CC1	-6%	-17%
COc1cc(NS(=O)(=O)c2ccc(Nc3nc(-c4cccc([N+](=O)[O-])c4)cs3)cc2)nc(OC)n1	-9%	32µM*
Cc1cccc(N2CCN(C(=O)c3cnn(-c4ccccc4)c3C3CCN(C(=O)OC(C)(C)C)CC3)CC2)c1C	2%	-12%
CC(=O)c1ccc(N2CCN(c3ncnc4c3c(-c3ccccc3)cn4-c3ccc(C)c(Cl)c3)CC2)cc1	-1%	4%
O=C(Nc1nc(-c2ccc3c(c2)Cc2ccccc2-3)cs1)c1ccccc1	0%	20µM*
Cc1occc1C(=O)N=Nc1c(O)n(C)c2ccccc12	-5%	-8%
CCCCOc1ccc(C(=O)NCC(=O)OC2CCOC2=O)cc1 (centres undefined)	20µM*	?
Cn1c(C(=O)Nc2ccc3c(c2)OCCO3)cc2sccc21	-9%	?
COc1ccc(/C=C/C(=O)Nc2cc(S(=O)(=O)N3CCCCC3)ccc2N2CCCCC2)cc1OC	-2%	-28%
COc1ccc(CNC(=O)c2cc3c(=O)oc4ccc(C)cc4c3s2)c(OC)c1	-1%	9%
